# Reference: PubChem BioAssay (NCATS)
# Records with an inconclusive call do not appear. A call without a number means that no potency is given here. Active and inactive are the calls of the source. Calls come from the whole dose curve; as a rule, active = well fitted curve in the direction sought with a large enough effect; inconclusive = small, poorly fitted or top-dose-only effect, or another doubt; inactive = no such curve, though single readings can be large; an effect the other way counts as inactive or inconclusive.
# Assays:
# [1] = Primary fluorescence-based thiol-reactive (MSTI) qHTS assay for identification of artifact compounds. (AID 1845221); note: nearly all actives have a fitted effect of over 65% in size; note: potency is the fitted concentration of half-maximal effect
# Method in brief: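 Thiol-reactive compounds detected by quenching of 4 uM MSTI fluorescence (525/598 nm) after 1 h room-temperature dark incubation in PBS pH 7.4, 2% DMSO. qHTS titration; percent inhibition Hill-fitted against Acetyl-MSTI/MSTI controls.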
# [2] = test system: Nanoluciferase (engineered Oplophorus gracilirostris luciferase); assay: Primary Nanoluciferase (NLuc) qHTS assay for identification of artifact compounds. (AID 1845222);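 note: NLuc secreted into diluted conditioned medium of S16 cells; series mostly up to about 54 µM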
# Method in brief: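 Concentration-response data were obtained by luminescence after 5 min with Nano-Glo substrate at 1:100. The enzyme was diluted S16 NLuc-expressing cell medium, preincubated with compound for 15 min at RT. Curves were fitted with a 4-parameter Hill model.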
# [3] = Primary redox qHTS assay for identification of artifact compounds. (AID 1845223)
# Method in brief: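 Redox-cycling detection via DTT (250 uM final) oxidation coupled to Amplex Red (25 uM)/HRP (250 mU/mL) in HBSS. 15 min preincubation plus 30 min after DTT, room temperature. Ex/Em 525/598 nm; 4-parameter Hill fit against DMSO and 10 uM DA3003.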
Structure (SMILES),Potency [1],Potency [2],Potency [3]
OCC1OC(Oc2cc(O)cc(/C=C/c3ccc(OC4OC(CO)C(O)C(O)C4O)cc3O)c2)C(O)C(O)C1O (configuration not stated),inactive,inactive,inactive
CC1=C(CC/C(C)=C/C(=O)O)[C@@]2(C)CCCC(C)(C)C2CC1=O (some centres not stated),inactive,inactive,inactive
COc1cc(/C=C/C(=O)OC[C@H]2O[C@@H](OC3CC(C)=C(C(=O)O)C(C)(C)C3)[C@H](O)[C@@H](O)[C@@H]2O)cc(OC)c1O (some centres not stated),3.27 µM (active),inactive,inactive
OC[C@H]1O[C@@H](OCCc2ccccc2)[C@H](O[C@@H]2OC[C@@H](O)[C@H](O)[C@H]2O)[C@@H](O)[C@@H]1O,4.12 µM (active),inactive,inactive
CC1(C)C=Cc2c(ccc3c2N=C2C(C)(C)[C@@H]4C[C@]56CCCN5C(=O)[C@@]4(C[C@]23O)NC6=O)O1,inactive,inactive,inactive
O=C(/C=C/c1ccccc1)O[C@@H]1[C@@H](CO)O[C@@](CO)(O[C@H]2O[C@H](CO)[C@@H](O)[C@H](O)[C@H]2O)[C@H]1O,2.92 µM (active),inactive,inactive
COc1c(C)c(OCC=C(C)C)cc2c1CNC2=O,inactive,inactive,inactive
COc1cc(C(C)=O)ccc1O[C@@H]1O[C@H](CO[C@@H]2OC[C@@H](O)[C@H](O)[C@H]2O)[C@@H](O)[C@H](O)[C@H]1O,inactive,inactive,inactive
C/C=C/C=C/C=C/C(=O)O[C@@H]1C=C(CO)[C@](O)(CO)[C@@]2(C)CCCC(C)(C)[C@H]12,inactive,inactive,inactive
